Experimental data: PubChem BioAssay (NCATS)
Several values for one entry are separate records, joined by “and”; a condition that tells them apart may be missing. Identical values can stand only once. Records with an inconclusive call do not appear. Activity calls are given as the source filed them.

Test: qHTS assay for small molecule agonists of the antioxidant response element (ARE) signaling pathway (AID 651741; active = well fitted activation curve with a large enough effect in the signal ratio; the % refers to the signal ratio; as to activation: % of control where 0% means no effect)
Settings: HepG2 ARE-bla reporter, beta-lactamase FRET ratio, 16 h; series mostly up to 96 µM
Procedure, shortened: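 Beta-lactamase reporter under ARE control in HepG2 cells, 2,000 per well, was induced by 16 h compound treatment at 37 C. Read-out was fluorescence from LiveBLAzer B/G FRET substrate after 2 h at room temperature.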
Potency is read from the fitted curve at half-maximal effect.

Row | Compound | Potency
1 | CCCCC(CC)COC(=O)CC(C(=O)OCC(CC)CCCC)S(=O)(=O)O (stereo unspecified) | 43.3 µM (active)
2 | IC(I)I | 68.6 µM (active)
3 | O=S(=O)(O)O | inactive
4 | CCOc1ccc2c(c1)C(C)=CC(C)(C)N2 | 27.3 µM (active)
5 | CCCCC/C=C\C/C=C\CCCCCCCC(=O)O | inactive
6 | CC(O)CO (stereo unspecified) | inactive

Test: qHTS assay for small molecule activators of the p53 signaling pathway (AID 651743; active = well fitted activation curve with a large enough effect in the signal ratio, not every such curve was filed as active; the % refers to the signal ratio; as to activation: % of control where 0% means no effect)
Settings: HCT-116 p53RE-bla, beta-lactamase FRET ratio, 16 h; activation: stronger effect = higher value
Procedure, shortened: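 After 16 hours compound treatment at 37 C, HCT-116 cells stably expressing p53RE-driven beta-lactamase were loaded with LiveBLAzer B/G FRET substrate for 2 hours at room temperature. Fluorescence intensity served as the p53 activation read-out.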

Row | Compound | activation | Potency
7 | CCOC(C)=O | -1.83% (inactive) | 
8 | CCCCC(CC)COC(=O)CC(C(=O)OCC(CC)CCCC)S(=O)(=O)O (stereo unspecified) | 1.7% (inactive) | 
9 | IC(I)I | -2.94% (inactive) and -3.68% (inactive) | 
10 | CCOc1ccc2c(c1)C(C)=CC(C)(C)N2 | 3.65% (inactive) | 
11 | CC1=CCC(C(C)(C)O)CC1 (stereo unspecified) | -5.6% (inactive) | 
12 | CC1(C)C(C=C(Cl)Cl)C1C(=O)OCc1cccc(Oc2ccccc2)c1 (stereo unspecified) | -1.26% (inactive) [middle of 4 runs] | 
13 | C[C@H]1C[C@H]2[C@@H]3CCC4=CC(=O)C=C[C@]4(C)[C@@]3(F)[C@@H](O)C[C@]2(C)[C@@]1(O)C(=O)CO | -9.59% (inactive) | 
14 | CCCCC/C=C\C/C=C\CCCCCCCC(=O)O | 1.23% (inactive) and -4.95% (inactive) | 
15 | CC(O)CO (stereo unspecified) | 0.0778% (inactive) and -3.92% (inactive) | 
16 | O=CCCCC=O |  | 35.5 µM (active)
